Screening results (PubChem BioAssay)
Hits are enriched below; roughly 3% of the tested compounds scored in any of these assays.
RE007 growth inh = qHTS Assay for Inhibitors of the HIV-1 protein Vpr | S. pombe RE007 Vpr strain, BacTiter-Glo ATP luminescence, 24 h | Potency, µM (series often up to 92.2 µM), hits mostly inhibitors | AID 651644, 2012 | hit rate 0.21% among 360,000; active means well fitted falling curve with a large enough effect; inconclusive means small, poorly fitted or top-dose-only effect; inactive means no such curve, though single readings can be large or run the other way; further: nearly all actives have a fitted effect of over 50% in size
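Fission yeast RE007 carrying one integrated HIV-1 vpr copy, seeded at OD 0.01 in PMG+AL medium with 23 nL pinned compound. Grown 24 h at 30 degrees; viability read by BacTiter-Glo luminescence after 5 min.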
Tb PYK inh = qHTS of Trypanosoma Brucei Inhibitors. TbPYK enzyme, Kinase-Glo Plus ATP luminescence, 45 min. Potency, µM (titrated, usually from 76.8 µM), most hits filed as inhibitors. hit rate 0.12% among 410,000. AID 624173, 2012; further: nearly all actives have a fitted effect of over 50% in size
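Glycolytic pyruvate kinase of T. brucei was incubated with substrate, test compound and 130 uM ADP for 45 minutes at room temperature. Luminescent Kinase-Glo Plus signal was measured after 10 minutes.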
Sm TGR block = qHTS Assay for the Inhibitors of Schistosoma Mansoni Peroxiredoxins; Schistosoma mansoni thioredoxin glutathione reductase (TGR), Q962Y6; purified TGR, DTNB reduction, TNB absorbance 405 nm; Potency, µM (highest dose often 114 µM), hits mostly inhibitors; hit rate 3% among 360,000; further: nearly all actives have a fitted effect of over 60% in size
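TGR 20 nM + NADPH 100 uM (dispensed conc.), cpd preinc 15 min RT; start with NADPH (500 uM addition) then DTNB (15 mM addition). Kinetic TNB absorbance, 405 nm filter. Four-parameter Hill fit across titration.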
LmPK inhibitor = qHTS Assay for Inhibitors of Leishmania Mexicana Pyruvate Kinase (LmPK); hit rate 0.37% among 290,000; purified LmPK, Kinase-Glo ATP luminescence, 1 h; Potency, µM (highest dose often 57.5 µM), usual class: inhibitors; Q27686
Target sequence (Q27686 whole entry, looked up): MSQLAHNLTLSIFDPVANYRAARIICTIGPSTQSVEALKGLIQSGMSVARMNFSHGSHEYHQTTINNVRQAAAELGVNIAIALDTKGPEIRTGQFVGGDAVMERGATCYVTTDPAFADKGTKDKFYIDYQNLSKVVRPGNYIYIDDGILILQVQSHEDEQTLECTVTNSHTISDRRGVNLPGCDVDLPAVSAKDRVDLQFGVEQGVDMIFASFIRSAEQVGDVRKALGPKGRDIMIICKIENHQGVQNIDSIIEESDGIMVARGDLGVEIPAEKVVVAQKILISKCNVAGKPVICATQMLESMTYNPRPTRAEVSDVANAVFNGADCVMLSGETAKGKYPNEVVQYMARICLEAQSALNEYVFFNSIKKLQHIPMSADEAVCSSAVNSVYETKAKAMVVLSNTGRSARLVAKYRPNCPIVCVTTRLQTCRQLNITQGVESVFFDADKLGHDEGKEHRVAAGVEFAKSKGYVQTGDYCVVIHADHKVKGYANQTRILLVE
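ATP generated from ADP (0.1 mM) and PEP (0.5 mM) by 0.1 nM LmPK over 1 h at room temperature (pH 7.2 imidazole buffer) was detected by coupled luciferase luminescence. Values were normalized to uninhibited and no-enzyme wells.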
Each line names hits and unclear results; the compound was inactive in the other large screens. Unless noted, the call rests on the fitted dose curve; in most records, active means well fitted curve in the direction sought with a large enough effect; inconclusive means small, poorly fitted or top-dose-only effect, or another doubt; inactive means no such curve, though single readings can be large; an effect the other way counts as inactive or inconclusive.

COc1ccc(C)c2sc(NC(=O)CCS(=O)(=O)c3ccccc3)nc12	Sm TGR block 5µM
CN(C)CCCN(C(=O)CCOc1ccccc1)c1nc2c(F)cccc2s1	Tb PYK inh inconclusive, Sm TGR block 0.398µM
CCSc1nc2sc3c(c2c(=O)[nH]1)CCCC3	none
CCN(CC)C(=O)C1=C(C)N(CCCOC)C(=O)C(CC(=O)NC2CCCCC2)C1 (stereo not given)	none (no result: Sm TGR block, LmPK inhibitor)
CCOc1ccc(N2C(=O)C3ON(c4ccccc4)C(c4ccco4)C3C2=O)cc1 (stereo not given)	Sm TGR block inconclusive
COc1ccc(C(=O)/C=C/C(=O)N(Cc2ccccc2)C(C(=O)NC2CCCCC2)c2ccncc2)c(O)c1 (stereo not given)	none
O=c1oc2ccccc2cc1-c1nc2c(s1)CCCC2	LmPK inhibitor 12.6µM
CCOc1ccc(/C=N/NC(=O)c2c(-c3ccccc3)noc2C)cc1	none
COCCN(Cc1ccc(C)cc1)C(=O)[C@H]1O[C@@H](n2ccc(N)nc2=O)[C@H](O)[C@@H]1O	none (no result: Sm TGR block, LmPK inhibitor)
Cc1ccc2c(c1)NC(=O)C(CC(=O)NCCCN1CCCCC1)O2 (stereo not given)	Sm TGR block 100µM
Cc1ccc(S(=O)(=O)N2CCN(Cc3ccccc3Cl)CC2)cc1	none (no result: RE007 growth inh, LmPK inhibitor)
COc1ccc(-c2nc(CSCC(=O)N3CCN(c4cccc(C)c4)C(C)C3)c(C)o2)cc1OC (stereo not given)	Sm TGR block 45µM
Cn1c(N)c(C(=O)CCl)c(=O)n(Cc2ccccc2)c1=O	Sm TGR block 11.2µM
CC(C)SC1=NC(C)(C)C=C(/C=C/c2c(Cl)cccc2Cl)N1	Sm TGR block 20µM
CCOC(=O)c1ccc(NC(=O)CC2OCCN(CC)C2=O)cc1 (stereo not given)	RE007 growth inh 4.47µM, Sm TGR block 25.1µM
Cc1nc2ccn(Cc3cccnc3)c(=O)c2cc1C(=O)NCc1ccccc1	none (no result: RE007 growth inh, LmPK inhibitor)
COc1ccccc1NC(=O)CSc1nc(-c2ccc(C(C)(C)C)cc2)c(C#N)c(=O)[nH]1	Sm TGR block inconclusive (no result: RE007 growth inh, LmPK inhibitor)
CC(C)(C)C1C/C(=C/c2ccccn2)C(=O)/C(=C/c2ccccn2)C1 (stereo not given)	Sm TGR block 18µM
CC(=O)Nc1c2c(nn1-c1ccc(C)cc1C)CSC2	none
NCc1ccccc1Sc1ccccc1CO	none (no result: RE007 growth inh, Sm TGR block, LmPK inhibitor)
O=C(Nc1c2c(nn1-c1ccccc1)CS(=O)(=O)C2)c1ccco1	none
O=S(=O)(Nc1ccc(S(=O)(=O)N2CCCCC2)cc1)c1ccc(Br)s1	Sm TGR block 6.3µM
O=C(/C=C/c1ccco1)NC(=S)Nc1ccccc1O	Sm TGR block 10µM
O=C(C1=C[C@@H](c2ccccc2)C[C@@H](OCc2ccc(CO)cc2)O1)N1CCN(Cc2ccc3c(c2)OCO3)CC1	none
Cc1ccccc1NC(=O)CSc1nnc2ccc(-c3ccccn3)nn12	none (no result: LmPK inhibitor)
CC(=O)c1ccc(NC(=S)Nc2cccc(S(=O)(=O)Nc3c(C)n(C)n(-c4ccccc4)c3=O)c2)cc1	Sm TGR block 14.1µM
Cc1ccc(NNC(=O)c2ccno2)cc1C	Sm TGR block 50.1µM
CC(C)SC1=NC(C)(C)C=C(/C=C/c2ccc(Cl)cc2Cl)N1	Sm TGR block 16µM
COc1ccc(S(=O)(=O)N2CCCCC2)cc1NC(=O)C1CC1(Cl)Cl (stereo not given)	none (no result: Sm TGR block, LmPK inhibitor)
Cc1nc(-c2ccccc2)sc1C(=O)NS(=O)(=O)c1ccc(CN2CCN(c3ccccc3)CC2)cc1	none (no result: Sm TGR block, LmPK inhibitor)
O=C1C(NS(=O)(=O)c2cccs2)=C(N2CCOCC2)C(=O)c2ccccc21	Sm TGR block inconclusive
COc1ccccc1-n1c(-c2cn(C)nc2C)n[nH]c1=S	Tb PYK inh inconclusive, LmPK inhibitor 22.4µM
O=C(CSc1cccc[n+]1[O-])CSc1cccc[n+]1[O-]	RE007 growth inh 7.9µM
CNC(=O)C1CCC(Cn2c(=O)c3sccc3n(CC(=O)Nc3ccc(C)cc3C)c2=O)CC1 (stereo not given)	none (no result: RE007 growth inh, LmPK inhibitor)
O=C(O)/C(=C\c1ccc(-c2ccccc2[N+](=O)[O-])o1)c1ccccc1	Sm TGR block 35µM
CN(Cc1ccco1)C(=O)CN1C(=O)NC(c2ccccc2)(c2ccccc2)C1=O	Sm TGR block 35µM (no result: LmPK inhibitor)
NNC(=O)/C=C/c1ccc(Cl)cc1Cl	none
CCCCN1CCc2nc(N3CCN(c4ncccn4)CC3)ncc2C1	none (no result: RE007 growth inh, LmPK inhibitor)
O=C1C2C3C=CC(CNS(=O)(=O)c4ccccc4)(O3)C2C(=O)N1c1ccc(Cl)cc1 (stereo not given)	RE007 growth inh 3.2µM, Sm TGR block 4µM
CN(C)CC#CCC(O)(c1ccccc1)c1ccccc1	none
C=CCn1c(=O)n(C2OC(CO)C(O)C2O)c2nc(N)[nH]c(=O)c21 (stereo not given)	none (no result: RE007 growth inh, Sm TGR block, LmPK inhibitor)
O=C(/C=C/c1ccco1)N/C(=C\c1ccco1)C(=O)NCCc1nc2ccccc2[nH]1	Sm TGR block 16µM
Cc1cccc(NC(=S)NCCc2ccccc2)c1C	none
COc1ccc(COC(=O)c2ccc(C)c(S(=O)(=O)N3CCOCC3)c2)cc1F	none (no result: LmPK inhibitor)
O=S(=O)(c1ccc(F)cc1)c1snnc1-c1ccccc1	Sm TGR block 35.5µM
Fc1ccc(N2CCN(c3nc4ccccc4c4nc(-c5cccnc5)nn34)CC2)cc1	none (no result: RE007 growth inh, LmPK inhibitor)
Cc1ccc(-n2ccnc(NCCc3ccc(S(N)(=O)=O)cc3)c2=O)c(C)c1	none (no result: RE007 growth inh, LmPK inhibitor)
O=C(N/N=C/c1cc(Br)c(Br)o1)c1cccnc1	Sm TGR block 28µM
N#Cc1cc(-c2ccccc2)[nH]c1-c1nccc2ccccc12	none (no result: RE007 growth inh)
CCn1nc(C)cc1C(=O)Sc1ccc(Cl)cc1Cl	RE007 growth inh inconclusive, Sm TGR block 3.5µM
CC(=O)Oc1ccc(N2C(=O)C3C4C=CC(CO)(O4)C3C2=O)cc1 (stereo not given)	RE007 growth inh 7.9µM, Tb PYK inh inconclusive, Sm TGR block 0.89µM
CCCN1CCCc2cc(CN)ccc21	Sm TGR block 14.1µM
COc1ccc(/C(O)=C2/C(=O)C(=O)N(CCN(C)C)C2c2ccc(OC)c(OC)c2)c(C)c1 (stereo not given)	Sm TGR block 40µM
Cc1cc(C)n(CCc2nc(-c3ccco3)cs2)n1	Sm TGR block 39.8µM
CCN1CCN(c2cc(-c3ccc(F)cc3)c3c(n2)CCCCCC3)CC1	none (no result: RE007 growth inh, Sm TGR block, LmPK inhibitor)
COc1ccc(NC(=O)c2cc([N+](=O)[O-])ccc2O)cc1	RE007 growth inh 6.31µM, Tb PYK inh inconclusive, LmPK inhibitor 12.6µM
O=C(c1ccc2c(c1)N(Cc1cccc(Cl)c1)C(=O)c1ccccc1S2)N1CCOCC1	none (no result: RE007 growth inh, LmPK inhibitor)
CCOCCCN(Cc1ccco1)C(=O)c1cc2c(=O)[nH]c3ccc(C)cc3c2s1	Sm TGR block 40µM
O=C(NCC(F)(F)F)c1cc2c(c(-c3cccc(-c4ccccc4F)c3)n1)[C@@H](CCO)N(C(=O)CC1CC1)C2	none (no result: Sm TGR block, LmPK inhibitor)
CC1CCc2noc(NC(=O)c3ccccc3[N+](=O)[O-])c2C1 (stereo not given)	none (no result: RE007 growth inh, LmPK inhibitor)
COc1ccc(NC(=O)c2nc(S(=O)(=O)Cc3ccc(C)cc3)ncc2Cl)cc1	Sm TGR block inconclusive (no result: RE007 growth inh, LmPK inhibitor)
CCc1ccccc1N1C(=O)NC(=O)/C(=C\c2cc(C)n(C)c2C)C1=O	none
Cc1ccc(NC(=O)CSc2nnc(-c3cnccn3)n2Cc2ccco2)cc1	Sm TGR block 44.7µM
